Here are results for eight molecules from PubChem BioAssay (NCI).

Among the test systems are HCT-15 colon; HT29 colon; SNB-75 CNS; SNB-19 CNS; U251 CNS; PC-3 prostate; SK-MEL-5 melanoma; UACC-62 melanoma; LOX IMVI melanoma; SK-MEL-28 melanoma; SK-MEL-2 melanoma; EKVX NSCLC; SN12C renal; UO-31 renal; TK-10 renal; ACHN renal; CAKI-1 renal; A498 renal; CCRF-CEM leukemia; MOLT-4 leukemia.
What all share (assay): NCI-60 one-dose screen, 48 h (100 = growth as untreated, 0 = no growth, -100 = all killed)
What all share (conditions): 10 µM unless noted

About 83,000 compounds went through this panel and 20% of them were active in at least one assay; those are over-represented in the sample as a whole.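 Values shown are percent growth following 48 h exposure of cells in 96-well plates to a single concentration of compound; below 10 was considered active.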 A number with no mark means an inactive call. The source made the active and inactive calls.

Turning to `N#Cc1c(N)nnn1Cc1cc(=O)oc2c1ccc1ccccc12`, the growth in the test on HCT-15 colon was 102%; in the test on HT29 colon it was 101%; in the test with SNB-75 CNS, 88.7%; in the test with SNB-19 CNS it was 91.7%; with U251 CNS it was 97.5%; in the test with PC-3 prostate, 93.4%. Besides, the growth in the test with SK-MEL-5 melanoma was 97.6%; with UACC-62 melanoma, 92.5%; with LOX IMVI melanoma, 59.3%; with SK-MEL-28 melanoma, 113%; in the test with SK-MEL-2 melanoma, 94.6%; in the test on EKVX NSCLC it was 76.1%. Moreover, the growth is 94.2% with SN12C renal; 72.8% in the test on UO-31 renal; 115% in the test with TK-10 renal; 97.6% in the test on ACHN renal; 98% in the test with CAKI-1 renal; 89.7% in the test with A498 renal. Also, the growth in the test on CCRF-CEM leukemia was 90.9%; with MOLT-4 leukemia it was 89%.
With `CCCC(=O)NC(c1ccc2c(c1)OCO2)c1ccc2cccnc2c1O` (stereo not given), the growth in the test with HCT-15 colon is 35%; with HT29 colon, 25.4%; in the test with SNB-75 CNS it was 17.5%; with SNB-19 CNS, 29.5%; in the test on U251 CNS, 14.5%; with PC-3 prostate it was 33.5%. Moreover, the growth in the test on SK-MEL-5 melanoma was -12.4% (active); in the test with UACC-62 melanoma, -5.34% (active); in the test on LOX IMVI melanoma, 12%; in the test with SK-MEL-28 melanoma it was 34.5%; in the test with SK-MEL-2 melanoma, 46%; with EKVX NSCLC, 19.1%. Also, the growth was 23.9% in the test with SN12C renal; -23.2% (active) with UO-31 renal; 25.8% in the test on TK-10 renal; 5.12% (active) in the test with ACHN renal; 6.21% (active) in the test with CAKI-1 renal; 12.9% in the test on A498 renal. The values for the growth in the test with CCRF-CEM leukemia and with MOLT-4 leukemia were 4.72% (active) and 2.22% (active), respectively.
`O=C1NCCC12CCN(c1c(Cl)cncc1-c1ccc(O)cc1)CC2`: the growth in the test on HCT-15 colon was 105%; in the test with HT29 colon, 94.2%; in the test with SNB-75 CNS it was 112%; in the test with SNB-19 CNS it was 98.9%; with U251 CNS it was 94.9%; with PC-3 prostate, 98.8%. In addition, the growth in the test on SK-MEL-5 melanoma was 94.4%; in the test on UACC-62 melanoma, 90.2%; with LOX IMVI melanoma it was 87.7%; with SK-MEL-28 melanoma it was 103%; in the test with SK-MEL-2 melanoma, 105%; in the test with EKVX NSCLC, 86.4%. The growth is 99.6% with SN12C renal; 77.8% with UO-31 renal; 86.9% in the test with TK-10 renal; 70.2% in the test on ACHN renal; 90.3% in the test on CAKI-1 renal; 85% in the test on A498 renal. In addition, the figures for the growth in the test with CCRF-CEM leukemia and in the test with MOLT-4 leukemia were 98.9% and 102%, respectively.
Turning to `N=C(N)c1ccc(-c2ccc(-c3cc(Cl)cc(Cl)c3)o2)o1`, the growth was -89.3% (active) with HCT-15 colon; -81.1% (active) with HT29 colon; -68.9% (active) in the test on SNB-75 CNS; -64.9% (active) in the test with SNB-19 CNS; -89.9% (active) with U251 CNS; -25.8% (active) with PC-3 prostate. Further, the growth is 16.2% with SK-MEL-5 melanoma; -81% (active) in the test with UACC-62 melanoma; -83.6% (active) with LOX IMVI melanoma; -80.2% (active) with SK-MEL-28 melanoma; -43.5% (active) in the test on SK-MEL-2 melanoma; -88.2% (active) in the test on EKVX NSCLC. Moreover, the growth was -67.6% (active) in the test on SN12C renal; -68.1% (active) with UO-31 renal; -76.3% (active) with TK-10 renal; -88.7% (active) in the test with ACHN renal; -74.7% (active) with CAKI-1 renal; 58.8% with A498 renal. In addition, the growth was -39.1% (active) in the test with CCRF-CEM leukemia and -60.4% (active) in the test with MOLT-4 leukemia.
In the case of `CCC(=C(c1ccc(OCCN2CCCC2)cc1)c1ccc(OCCN2CCCC2)cc1)c1ccc(Cl)cc1`, the growth is -70.5% (active) in the test with HCT-15 colon; -49.9% (active) in the test with HT29 colon; -58.2% (active) in the test with SNB-75 CNS; -19% (active) with SNB-19 CNS; -77.4% (active) in the test with U251 CNS; -7.15% (active) in the test with PC-3 prostate. Further, the growth was -83.4% (active) in the test on SK-MEL-5 melanoma; -46.9% (active) in the test on UACC-62 melanoma; -90.3% (active) in the test with LOX IMVI melanoma; -81.7% (active) with SK-MEL-28 melanoma; -28.2% (active) with SK-MEL-2 melanoma; 92.7% in the test on EKVX NSCLC. Moreover, the growth is -62.9% (active) in the test with SN12C renal; -73.4% (active) in the test on UO-31 renal; -12.5% (active) with TK-10 renal; -84.6% (active) in the test with ACHN renal; -58.7% (active) with CAKI-1 renal; 46.8% with A498 renal. Further, the growth is -38.7% (active) with CCRF-CEM leukemia and -27.2% (active) in the test with MOLT-4 leukemia.
As to `COc1ccc(-c2nn(-c3ccccc3)cc2/C=C2/SC(=S)N(C)C2=O)cc1`, the growth is 74.2% in the test on HCT-15 colon; 64.6% in the test on HT29 colon; 33.3% in the test with SNB-75 CNS; 60.7% with SNB-19 CNS; 8.95% (active) with U251 CNS; 84.9% in the test on PC-3 prostate. Besides, the growth with SK-MEL-5 melanoma is 98.5%; with UACC-62 melanoma, 86%; with LOX IMVI melanoma, 77.1%; in the test on SK-MEL-28 melanoma it was 108%; in the test with SK-MEL-2 melanoma it was 108%; in the test on EKVX NSCLC, 74.4%. In addition, the growth is 34.2% in the test with SN12C renal; 16% with UO-31 renal; 27.7% with TK-10 renal; -0.446% (active) with ACHN renal; 38.5% in the test on CAKI-1 renal; 96.9% in the test on A498 renal. The growth in the test on CCRF-CEM leukemia was 49.6%; in the test on MOLT-4 leukemia it was 81.3%.
Turning to `N=C(N)c1ccc(-c2ccc(-c3ccc(F)cc3)o2)o1`, the growth is -0.304% (active) in the test with HCT-15 colon; -20.3% (active) in the test with HT29 colon; 20% in the test on SNB-75 CNS; 26.7% with SNB-19 CNS; -11.7% (active) in the test with U251 CNS; 19.3% with PC-3 prostate. Further, the growth in the test with SK-MEL-5 melanoma is 21.7%; in the test on UACC-62 melanoma, 57.5%; in the test on LOX IMVI melanoma, -61.6% (active); in the test on SK-MEL-28 melanoma, 65.1%; in the test on SK-MEL-2 melanoma, 35.6%; with EKVX NSCLC it was 47.5%. The growth was 37.4% in the test on SN12C renal; 15.5% in the test with UO-31 renal; 49.9% with TK-10 renal; 27.2% in the test with ACHN renal; 31.3% in the test on CAKI-1 renal; 37.1% with A498 renal. Besides, the growth in the test with CCRF-CEM leukemia was 2.36% (active); with MOLT-4 leukemia, 8.09% (active).
Turning to `O=C1c2cc(Cl)ccc2S(=O)(=O)c2c(NCCCNCCO)nc3ccccc3c21`, the growth in the test on HCT-15 colon is -65.4% (active); with HT29 colon, -78.8% (active); in the test on SNB-75 CNS it was 32.6%; with SNB-19 CNS it was 56.4%; with U251 CNS, -15.8% (active); in the test with PC-3 prostate, -14.2% (active). The growth in the test with SK-MEL-5 melanoma was 11.3%; in the test on UACC-62 melanoma, 2.05% (active); with LOX IMVI melanoma it was -76.8% (active); in the test with SK-MEL-28 melanoma, 6.11% (active); with SK-MEL-2 melanoma, 23%; with EKVX NSCLC it was 33.2%. Besides, the growth was -46% (active) in the test on SN12C renal; -94.4% (active) with UO-31 renal; -79.6% (active) with TK-10 renal; -99.9% (active) in the test on ACHN renal; 6.57% (active) with CAKI-1 renal; 57.3% in the test with A498 renal. The growth in the test on CCRF-CEM leukemia is -22.2% (active); in the test with MOLT-4 leukemia it was -19% (active).
